Bioassay records deposited in PubChem by National Center for Advancing Translational Sciences (NCATS).
Marburg entry inh: inhibitors of Marburg virus binding or cell entry; Marburg virus pseudotyped entry inhibition, cell reporter; Potency, µM (doses to about 37.8 µM), for the others: at the highest dose activity change, negative = inhibition, actives largely listed as inhibitors; 1.8% of 300,000 active; calls by dose curve; tested in HEK293 cells; also: potency is read from the fitted curve at half-maximal effect
Lassa entry inh: inhibitors of Lassa virus binding or cell entry; Lassa virus pseudotype entry inhibition, cell reporter; Potency, µM (highest dose often 37.9 µM), without a hit: at the top dose activity change, negative = inhibition, hits mostly inhibitors; 1.2% of 300,000 active; AID 540256; calls by dose curve; tested in HEK293 cells; also: potency is read from the fitted curve at half-maximal effect; nearly all actives have a fitted effect of over 50% in size
FMDV inh: antivirals against foot and mouth disease virus; FMDV antiviral cell-based qHTS; Potency, µM (series often up to 57.9 µM), for inactives: at the top dose activity change, negative = inhibition, most hits filed as inhibitors; 1.2% of 410,000 active; AID 1159524; calls by dose curve; tested in HEK293T cells; also: read-out not given here; potency is read from the fitted curve at half-maximal effect; nearly all actives have a fitted effect of over 45% in size
HCMV inh: human cytomegalovirus inhibition. HFF cells, HCMV-luciferase reporter, 72 h; active compounds read low. activity change, negative = inhibition, % at 57.5 µM. 4.5% of 410,000 active; in the data active = activity change below about -60%; inconclusive = no clear call, values can overlap the other calls; inactive = above about -39%
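Screen run at 2 compound doses on HFFs infected with reporter HCMV, MOI 1 PFU/cell. Luciferase activity from cell lysates at 72 h post infection gave inhibition relative to buffer-only and Salinomycin wells.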
Vaccinia Venus: vaccinia inhibition (Venus reporter); Vaccinia virus Venus reporter expression, fluorescence; Potency, µM (top dose mostly 36.5 µM), for the others: at the highest dose activity change, negative = inhibition, hits mostly inhibitors; 0.46% of 330,000 active; calls by dose curve; tested in A549 cells; also: potency is read from the fitted curve at half-maximal effect; nearly all actives have a fitted effect of over 30% in size
Vaccinia mCherry: inhibitors of vaccinia virus infection (mCherry reporter signal). Vaccinia virus mCherry reporter infection, fluorescence. Potency, µM (doses to about 36.5 µM), inactives show at the highest dose activity change, negative = inhibition, actives largely listed as inhibitors. 0.63% of 310,000 active. AID 720579; calls by dose curve; tested in A549 cells; also: potency is read from the fitted curve at half-maximal effect; nearly all actives have a fitted effect of over 35% in size
Starred values were filed as active, the others as inactive; i = inactive; ? = inconclusive; · = no result given; ! = repeats disagree; [ ] = dose if it differs, or a comment. In the library only some 6.5% were active in any assay of this set; here they are far more common. % is scaled to controls: 0 for no effect and ±100 for the full control effect.

SMILES | Marburg entry inh | Lassa entry inh | FMDV inh | HCMV inh | Vaccinia Venus | Vaccinia mCherry
N#CC(C#N)=c1ccc2c(c1)NC1(CCCCC1)N=2 | ? | ? | 25.1µM* | -84.5* | -36.1% | -25.3%
COc1ccc(-c2cccc(NS(=O)(=O)c3ccc(C)s3)c2)nn1 | · | 1.7%[46.1 µM] | 28.7% | -6.8 | -8.2% | -16.8%
N#Cc1ccc(-c2ccc(Cl)cc2)nc1SCC(=O)c1cccc(Cl)c1 | 0.1% | 6.6% | -7.1% | -60.9* | -16.5% | -16.3%
CCOC(=O)CC1C(=O)NCCN1S(=O)(=O)c1cc(Cl)c(Cl)cc1Cl (configuration not stated) | 1.58µM* | -12.4% | -7.5% | -13.5 | -23.3% | ?
COc1ccc(NC(=O)C(C(C)C)N2Cc3ccccc3C2=O)cc1 (configuration not stated) | · | 1.7%[46.1 µM] | 1.1% | 18.0 | -17.1% | -13.3%
CSCCC(NC(=O)c1ccc(Cl)cc1Cl)C(=O)N1CCN(C(=O)c2ccccc2)CC1 (configuration not stated) | · | · | -14.4% | 0.0 | · | ·
CCCC12CN3CC(CCC)(CN(C1)C3c1c(C)[nH]c(=O)[nH]c1=O)C2=O (configuration not stated) | -3.1%[46.1 µM] | 10.9%[46.1 µM] | -5.0% | 6.0 | 0.3% | 7.2%
CCOC(=O)c1cc(-c2ccccc2)n(CCC(=O)Nc2ccc(OC)c(Cl)c2)c1C | · | ? | -9.0% | 0.0 | -12.9% | -20.0%
CC1(C)O[C@@H](C(O)(c2cc(C(F)(F)F)cc(C(F)(F)F)c2)c2cc(C(F)(F)F)cc(C(F)(F)F)c2)[C@H](C(O)(c2cc(C(F)(F)F)cc(C(F)(F)F)c2)c2cc(C(F)(F)F)cc(C(F)(F)F)c2)O1 | -9.5%[14.2 µM] | · | · | · | · | ·
CCC1CN(CCC(=O)N2CCCN(C(=O)c3ccco3)CC2)Cc2cc(OC)ccc2O1 (configuration not stated) | · | · | -10.9% | · | 1.3% | -14.3%
CCCCNc1c(-c2ccc(Sc3ccc(OC)cc3)cc2)nc2cc(C)ccn12 | · | · | ? | 29.1 | ? | ?
CCCOC(=O)c1ccc(Oc2c(-c3ccc(O)cc3O)n[nH]c2C)cc1 | -9.6% | ? | -8.0% | -76.8* | ? | ·
CCOC(=O)C1CCN(c2ncnc3c2oc2ccccc23)CC1 | -7.3% | -22.9% | · | 41.1 | -3.2% | -20.7%
COCc1ccc([C@@H]2C[C@H]3CN(Cc4ccccc4C)C(=O)[C@]34CCCN24)o1 | · | · | 38.8% | -29.3 | · | ·
COc1ccc(N(Cc2cccs2)C(=O)COc2cc(C)c(Cl)c(C)c2)cc1 | ? | -9.8%[46.1 µM] | ? | -98.7* | -4.1% | -13.5%
O=C(CCCN1CC=C(N2C(=O)N=C3C=CC=CC32)CC1)c1ccc(F)cc1 (configuration not stated) | -2.4% | · | · | · | · | ·
CCC(=O)Nc1nc2ccccc2n1Cc1ccc(C)cc1 | -18.9% | -24.9% | 0.0% | ? | -22.7% | -0.7%[1.46 µM]
CC1=NN(c2ccccc2)C(=O)C1C(=S)SC1CC(=O)NC1=O (configuration not stated) | · | · | 22.2% | -87.7* | -8.8% | i
CCOc1ccc(N2C(=O)C(c3nnnn3C(C)(C)C)N(Cc3ccc(OC)c(OC)c3)C2=O)cc1 (configuration not stated) | · | · | · | -5.6 | · | ·
CCOc1ccc(NC(=O)c2cc3cc(C)ccc3n2C)cc1 | -14.7%[46.1 µM] | 0.8%[46.1 µM] | 5.4% | -26.7 | -13.6% | -7.1%
COCCCNC(=S)N1CCN(c2nc(-c3ccc(Cl)cc3)cs2)CC1 | · | · | ? | -92.1* | ? | ?
O=C(COc1coc(CN2CCN(c3ccccc3)CC2)cc1=O)Nc1ccccc1 | 1.3% | -15.9% | -20.5% | 10.0 | -3.1% | -8.7%
Cc1c(Cl)cccc1N1C(=O)[C@@H]2[C@H](ON(c3ccccc3)[C@H]2c2cccnc2)C1=O | 1.6% | · | · | · | · | ·
C[C@@H]1COc2cc(N3CCCCC3)ccc2S(=O)(=O)N1 | · | · | · | 8.6 | · | ·
[Hg+][c]1ccccc1 | · | · | · | · | 2µM* | 2µM*
SMILES | Marburg entry inh | Lassa entry inh | FMDV inh | HCMV inh | Vaccinia Venus | Vaccinia mCherry
CN(CC1CCCCC1)[C@H]1CC[C@@]23CCCN2C(=O)CCC[C@H]3[C@H]1Cc1ccccc1 | · | · | · | -20.0 | · | ·
O=C(NCCN1CCC(n2c(=O)[nH]c3ccccc32)CC1)c1ccccc1 | · | · | -19.1% | -10.4 | -9.5% | -2.3%
CN(C)N=Nc1ccc(/C=C2\C=Cc3ccccc32)cc1 | · | · | · | · | -14.9% | -15.6%
Cc1nc2cc(-c3ccccc3)sc2c(=O)n1N | ? | ? | 7.08µM* | -88.9* | -5.3% | -15.7%
CC1CC2C3CCC4=CC(=O)C=C[C@]4(C)[C@@]3(Cl)C(O)C[C@]2(C)C1(OC(=O)c1ccco1)C(=O)CCl (some centres not stated) | · | · | 3.8% | · | -0.5% | i
N#CC1=C(c2ccccc2)/C(=C/c2ccccc2)OC1=O | ? | -25.3% | 6.31µM* | -106.1* | -1.4% | i
COc1ccc(-n2cc(C(=O)c3cc4ccccc4oc3=O)c(C(C)=O)n2)cc1 | 8.1% | 2.7% | 12.8% | -67.2* | · | ·
Clc1ccc2c(c1)-c1[nH]ncc1CS2 | 1.6%[46.1 µM] | 16.0%[46.1 µM] | -14.4% | -61.3* | -26.3% | i
CCCOC(=O)Nc1nc(-c2ccc(C)cc2)c(C)s1 | 0.3%[46.1 µM] | 11.2µM* | 20.4% | ? | -6.6% | i
O=C(NCc1ccco1)c1ccc(S(=O)(=O)N2CCCc3ccccc32)cc1 | ? | 16.4µM* | -27.6% | -10.4 | -18.9% | i
Clc1ccc(Nc2nccc3[nH]c(-c4ccccc4)nc23)cc1 | · | · | · | -5.5 | · | ·
C=CCCC1(C(=O)c2ccccc2)C(=O)C(CC=C(C)C)=C(OC)C(CC=C(C)C)(CCC=C(C)C)C1=O (configuration not stated) | -1.2%[14.2 µM] | ? | · | · | · | ·
O=C(Cc1n[nH]c(=O)c2ccccc12)OCc1c(Cl)cccc1Cl | 0.517µM* | 0.631µM* | -1.7% | -67.6* | 20.1% | ?
COc1cccc(CNC(=O)c2c(OC)cc(=O)n3c2CCN(C(=O)C2CC24CCCCC4)CC3)c1 (configuration not stated) | · | · | -7.4% | · | -0.5% | 0.3%
CCN1C(=O)[C@@H]2[C@H]3[C@H](O)[C@H](O)CC(=NOC[C@H]4O[C@H](c5ccccc5)C=C[C@H]4Oc4ccc(OC)cc4)[C@@H]3CC[C@H]2C1=O | -28.3%[14.2 µM] | · | · | · | · | ·
NC(=O)[C@H]1CC2(CC(c3cccc(NC(=O)COc4ccc(Cl)cc4)c3)=NO2)CN1C(=O)c1ccc(Cl)cc1 (some centres not stated) | · | · | -28.4% | ? | 11.2µM* | 11.2µM*
COC(=O)C=C1CCC2C3CCC4=CC(=O)C(Br)CC4(C)C3C(=O)CC12C (configuration not stated) | 11.2µM* | ? | ? | -23.4 | -12.3% | -5.4%
O=C(C1CCCCC1)N(CCN1CCN(c2ccccc2CO)CC1)c1ccccn1 | · | · | -17.3% | · | -16.9% | -15.3%
COc1cccc(CN2C(=O)CN(C3CCCCC3)C(=O)C2c2ccc(OC(C)C)c(OC)c2)c1 (configuration not stated) | · | ? | 0.0% | -2.3 | -12.7% | -2.3%
CC[C@@H]1CN2CCc3cc(OC)c(OC)cc3[C@H]2C[C@@H]1C[C@H]1NCCc2cc(OC)c(OC)cc21 | 0.326µM* | · | · | · | · | ·
COc1ccc(N2CC(C(=O)N/N=C/c3c[nH]c4ccccc34)CC2=O)cc1 (configuration not stated) | 7.6%[46.1 µM] | -10.1% | -22.6% | -21.3 | -9.4% | i
